The panel holds about 83,000 compounds, 20% with a hit somewhere; the sample as a whole holds those more often.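 Cells were grown in 96-well plates and exposed to the test compound at a single concentration for 48 hours; results are reported as percent growth, with values below 10 considered active.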 The source made the active and inactive calls.
Columns and labels:
Experiment in all cases: NCI-60 one-dose screen, 48 h (100 = growth as untreated, 0 = no growth, -100 = all killed)
Details in all cases: 10 µM unless noted
HCT-15 colon = system: HCT-15 colon
HT29 colon = system: HT29 colon
SNB-75 CNS = system: SNB-75 CNS
SNB-19 CNS = system: SNB-19 CNS
U251 CNS = system: U251 CNS
PC-3 prostate = system: PC-3 prostate
SK-MEL-5 melanoma = system: SK-MEL-5 melanoma
UACC-62 melanoma = system: UACC-62 melanoma
LOX IMVI melanoma = system: LOX IMVI melanoma
SK-MEL-28 melanoma = system: SK-MEL-28 melanoma
SK-MEL-2 melanoma = system: SK-MEL-2 melanoma
EKVX NSCLC = system: EKVX NSCLC
SN12C renal = system: SN12C renal
UO-31 renal = system: UO-31 renal
TK-10 renal = system: TK-10 renal
ACHN renal = system: ACHN renal
CAKI-1 renal = system: CAKI-1 renal
A498 renal = system: A498 renal
CCRF-CEM leukemia = system: CCRF-CEM leukemia
MOLT-4 leukemia = system: MOLT-4 leukemia

Measured: growth

COc1ccc(-c2cnnc3c(-c4cccc(C(F)(F)F)c4)cnn23)cc1
active: SNB-75 CNS -26.9% | SK-MEL-5 melanoma 5.82% | CAKI-1 renal -31.8%
inactive: HCT-15 colon 68.3% | HT29 colon 63.6% | SNB-19 CNS 50.4% | U251 CNS 17.5% | PC-3 prostate 63.2% | UACC-62 melanoma 62.6% | LOX IMVI melanoma 75.4% | SK-MEL-28 melanoma 56.1% | SK-MEL-2 melanoma 54.6% | EKVX NSCLC 30.6% | SN12C renal 49.8% | UO-31 renal 57.6% | TK-10 renal 21% | ACHN renal 14.9% | A498 renal 78.6% | CCRF-CEM leukemia 61.2% | MOLT-4 leukemia 89.2%

Cc1ccc(C2CC(c3cccc(Nc4ccncc4)c3)=NN2c2ccccc2)cc1 (stereo not given)
active: HCT-15 colon -82.6% | HT29 colon -42% | SNB-75 CNS -95.6% | SNB-19 CNS -76.8% | U251 CNS -54.1% | PC-3 prostate -66.7% | SK-MEL-5 melanoma -94.1% | UACC-62 melanoma -94.9% | LOX IMVI melanoma -100% | SK-MEL-28 melanoma -98.9% | SK-MEL-2 melanoma -64.6% | EKVX NSCLC -51.9% | SN12C renal -93.1% | UO-31 renal -100% | TK-10 renal -83.6% | ACHN renal -99.8% | CAKI-1 renal -94.6% | CCRF-CEM leukemia -24.5% | MOLT-4 leukemia -26.8%
inactive: A498 renal 30.7%

NC(=O)c1ccc[n+](CC(=O)N2CCN(c3cc4c(cc3F)c(=O)c(C(=O)O)cn4C3CC3)CC2)c1
inactive: HCT-15 colon 81.8% | HT29 colon 99.3% | SNB-75 CNS 88.2% | SNB-19 CNS 92.6% | U251 CNS 88.4% | PC-3 prostate 88.9% | SK-MEL-5 melanoma 93.7% | UACC-62 melanoma 59.2% | LOX IMVI melanoma 43% | SK-MEL-28 melanoma 75.8% | SK-MEL-2 melanoma 95.9% | EKVX NSCLC 106% | SN12C renal 58% | UO-31 renal 74.3% | TK-10 renal 116% | ACHN renal 84.5% | CAKI-1 renal 96.9% | A498 renal 101% | MOLT-4 leukemia 26.6%
active: CCRF-CEM leukemia -25.2%

Cc1nc2sc(C(=O)Nc3cccc(Br)c3)c(N)c2cc1C(=O)c1ccc(C(F)(F)F)cc1
inactive: HCT-15 colon 88.1% | HT29 colon 90.3% | SNB-75 CNS 55% | SNB-19 CNS 82.3% | U251 CNS 58.7% | PC-3 prostate 70.2% | SK-MEL-5 melanoma 91% | UACC-62 melanoma 82.7% | LOX IMVI melanoma 73.3% | SK-MEL-28 melanoma 92.1% | SK-MEL-2 melanoma 104% | EKVX NSCLC 87.7% | SN12C renal 71% | UO-31 renal 86.3% | TK-10 renal 90.8% | ACHN renal 49.7% | CAKI-1 renal 79.8% | A498 renal 109% | CCRF-CEM leukemia 82.1% | MOLT-4 leukemia 94.7%

Fc1ccccc1CSc1ncnc2nc[nH]c12
inactive: HCT-15 colon 114% | HT29 colon 107% | SNB-75 CNS 105% | SNB-19 CNS 94.3% | U251 CNS 106% | PC-3 prostate 105% | SK-MEL-5 melanoma 105% | UACC-62 melanoma 94.2% | LOX IMVI melanoma 96.4% | SK-MEL-28 melanoma 112% | SK-MEL-2 melanoma 86.6% | EKVX NSCLC 113% | SN12C renal 101% | UO-31 renal 94.9% | TK-10 renal 142% | ACHN renal 107% | CAKI-1 renal 103% | A498 renal 112% | CCRF-CEM leukemia 117% | MOLT-4 leukemia 92.3%

COc1ccc(C(=O)/C=C/c2cn(Cc3ccc(Cl)cc3)c3ccccc23)cc1
active: CAKI-1 renal 2.08% | A498 renal -6.05%
inactive: HCT-15 colon 39.7% | HT29 colon 22.8% | SNB-75 CNS 76.9% | SNB-19 CNS 82.4% | U251 CNS 59.6% | PC-3 prostate 61.3% | SK-MEL-5 melanoma 89.1% | UACC-62 melanoma 31.3% | LOX IMVI melanoma 49.2% | SK-MEL-28 melanoma 80.6% | SK-MEL-2 melanoma 74.6% | EKVX NSCLC 89% | SN12C renal 69.4% | UO-31 renal 53.7% | TK-10 renal 27.4% | ACHN renal 62.1% | CCRF-CEM leukemia 41.1% | MOLT-4 leukemia 39.8%

O=C(N/N=C/c1ccc(O)c(O)c1)c1sc2ccccc2c1Cl
inactive: HCT-15 colon 33.9% | HT29 colon 105% | SNB-75 CNS 83.2% | SNB-19 CNS 59.4% | U251 CNS 59.2% | PC-3 prostate 66.6% | SK-MEL-5 melanoma 81.8% | UACC-62 melanoma 73.8% | LOX IMVI melanoma 68.7% | SK-MEL-28 melanoma 56.8% | EKVX NSCLC 98.3% | SN12C renal 77.1% | UO-31 renal 61% | TK-10 renal 109% | ACHN renal 62.9% | CAKI-1 renal 84.7% | A498 renal 71.4% | CCRF-CEM leukemia 14.1% | MOLT-4 leukemia 43.7%
active: SK-MEL-2 melanoma -13.4%

CN1CCN(c2c(F)cc(NC3=C(Cl)C(=O)c4ncccc4C3=O)cc2F)CC1
inactive: HCT-15 colon 63.3% | HT29 colon 104% | SNB-75 CNS 87.8% | SNB-19 CNS 101% | U251 CNS 103% | PC-3 prostate 88.5% | SK-MEL-5 melanoma 100% | UACC-62 melanoma 100% | SK-MEL-28 melanoma 69.8% | SK-MEL-2 melanoma 99.2% | EKVX NSCLC 91% | SN12C renal 84.2% | UO-31 renal 34.3% | TK-10 renal 66.9% | CAKI-1 renal 62.2% | A498 renal 88.1%
active: LOX IMVI melanoma 5.89% | ACHN renal -63% | CCRF-CEM leukemia 5.66% | MOLT-4 leukemia 0.45%

Cn1c(COC(=O)NCCn2ccnc2)nc2c(N3CCOCC3)nc(-c3ccccc3)nc21
active: HCT-15 colon -51.3% | HT29 colon -12.1% | SNB-75 CNS -89.9% | SNB-19 CNS 8.21% | U251 CNS -61% | PC-3 prostate -74.7% | SK-MEL-5 melanoma -96% | UACC-62 melanoma -93.9% | LOX IMVI melanoma -88.9% | SK-MEL-28 melanoma -98.8% | SK-MEL-2 melanoma -69.6% | EKVX NSCLC -64.5% | SN12C renal -90.3% | UO-31 renal -100% | TK-10 renal -83.3% | ACHN renal -100% | CAKI-1 renal -94.2% | A498 renal -24.2% | CCRF-CEM leukemia -17.9% | MOLT-4 leukemia -10.3%

COC(=O)Nc1nc2ccc(C(=O)c3cccc(I)c3)cc2[nH]1
active: HT29 colon 2.12% | SNB-75 CNS -15.3% | SK-MEL-5 melanoma -33.9% | CAKI-1 renal 5.37% | A498 renal -15.3% | CCRF-CEM leukemia 5.32%
inactive: HCT-15 colon 11.8% | SNB-19 CNS 33.6% | U251 CNS 13.6% | PC-3 prostate 20.9% | UACC-62 melanoma 24.8% | LOX IMVI melanoma 16.6% | SK-MEL-28 melanoma 49.4% | SK-MEL-2 melanoma 12.1% | EKVX NSCLC 29.9% | SN12C renal 23.3% | UO-31 renal 28.8% | TK-10 renal 42.4% | ACHN renal 17.5% | MOLT-4 leukemia 19.1%

CN1CCN(c2ccc(NC3=C(Cl)C(=O)c4ncccc4C3=O)cc2C#N)CC1
inactive: HCT-15 colon 48.2% | HT29 colon 103% | SNB-75 CNS 81.1% | SNB-19 CNS 96.8% | U251 CNS 56.1% | PC-3 prostate 60.6% | SK-MEL-5 melanoma 97.5% | UACC-62 melanoma 83.4% | SK-MEL-2 melanoma 78.8% | EKVX NSCLC 36.4% | SN12C renal 25.5% | TK-10 renal 85.4% | A498 renal 79.7%
active: LOX IMVI melanoma -61.6% | SK-MEL-28 melanoma -50.9% | UO-31 renal -34.9% | ACHN renal -96.1% | CAKI-1 renal 0.744% | CCRF-CEM leukemia -19.9% | MOLT-4 leukemia -10.8%

CC(=O)O[C@H]1CC[C@@]2(C)[C@@H](CC[C@@H]3[C@@H]2CC[C@@]2(C)[C@H]3CC[C@]2(O)C(C)=O)C1
inactive: HCT-15 colon 102% | HT29 colon 107% | SNB-75 CNS 94.9% | SNB-19 CNS 102% | U251 CNS 94% | PC-3 prostate 95.7% | SK-MEL-5 melanoma 94% | UACC-62 melanoma 91% | LOX IMVI melanoma 99.2% | SK-MEL-28 melanoma 103% | SK-MEL-2 melanoma 117% | EKVX NSCLC 87.1% | SN12C renal 96.4% | UO-31 renal 92.7% | TK-10 renal 99.2% | ACHN renal 88.6% | CAKI-1 renal 99.3% | A498 renal 90% | CCRF-CEM leukemia 98.9% | MOLT-4 leukemia 97.6%

O=C(O)CNC(=O)CN1C(=O)c2ccccc2C1=O
inactive: HCT-15 colon 105% | HT29 colon 110% | SNB-75 CNS 90.4% | SNB-19 CNS 108% | U251 CNS 96.8% | PC-3 prostate 84.1% | SK-MEL-5 melanoma 99.6% | UACC-62 melanoma 108% | LOX IMVI melanoma 95% | SK-MEL-28 melanoma 103% | SK-MEL-2 melanoma 114% | EKVX NSCLC 103% | SN12C renal 99.1% | UO-31 renal 86.3% | TK-10 renal 104% | ACHN renal 103% | CAKI-1 renal 95.9% | A498 renal 104% | CCRF-CEM leukemia 81.1% | MOLT-4 leukemia 91.8%

C#Cc1cccc(NC(=O)Nc2ccc(NC(=O)CCl)cc2)c1
inactive: SNB-19 CNS 32.4% [8.25 µM] | SK-MEL-28 melanoma 67.6% [8.25 µM] | EKVX NSCLC 88.3% [8.25 µM] | A498 renal 76.4% [8.25 µM]
active: HCT-15 colon -63.1% [8.25 µM] | HT29 colon -69.5% [8.25 µM] | SNB-75 CNS -27.9% [8.25 µM] | U251 CNS -72% [8.25 µM] | PC-3 prostate 8.79% [8.25 µM] | SK-MEL-5 melanoma -73.9% [8.25 µM] | UACC-62 melanoma -44.3% [8.25 µM] | LOX IMVI melanoma -74.9% [8.25 µM] | SK-MEL-2 melanoma -25% [8.25 µM] | SN12C renal -9.22% [8.25 µM] | UO-31 renal -97.4% [8.25 µM] | TK-10 renal -71.4% [8.25 µM] | ACHN renal -99.5% [8.25 µM] | CAKI-1 renal 9.01% [8.25 µM] | CCRF-CEM leukemia -29.8% [8.25 µM] | MOLT-4 leukemia -9.78% [8.25 µM]

From PubChem BioAssay (NCI)
